# Marburg entry = Marburg virus entry inhibition; Potency, µM (highest dose often 49.2 µM), for inactives: at the highest dose activity change, negative = inhibition, hits mostly inhibitors; 18,000 tested, 6.5% active; Marburg virus pseudotype entry/binding inhibition, cell-based
# Lassa entry = inhibitors of Lassa virus binding or entry into cells. Potency, µM (highest dose often 49.2 µM), for the others: top-dose activity change, negative = inhibition, usual class: inhibitors. 18,000 tested, 4.1% active. Lassa virus pseudotyped entry inhibition, cell-based qHTS
# Active calls of the source: *; u = inconclusive; x = not tested or not shown; ! = not confirmed by another sample; [ ] = remark or other dose. In the library only some 7.1% were active in any assay of this set; here they are far more common. Calls come from the whole dose curve; tested in HEK293 cells. % is set by controls: 0 for no effect and ±100 for the full control effect; potency is the fitted concentration of half-maximal effect.
SMILES,Marburg entry,Lassa entry
COc1ccc([C@]23Cc4ccccc4[C@H](O2)C2=C(CC4(CCCCC4)OC2=O)O3)cc1,50%[8.59 µM],44%[8.59 µM]
CC[C@]1(O)CC(O[C@@H]2CC(N(C)C)C(O)C(C)O2)c2c(cc3c(c2O)C(=O)c2c(O)cccc2C3=O)C1C(=O)OC (some centres undefined),20µM*,-26%
COC(=O)C1=C(C)N(Cc2ccccc2)C(=NCC(C)C)NC1c1cccc(C(F)(F)F)c1 (centres undefined),9%[8.59 µM],x
CC(CCN1CCCc2nc(C)c(C)cc21)=NO[C@@H](C)c1cc(-c2c(C)cc(C)cc2C)no1,-9%[8.59 µM],11%[8.59 µM]
CCC(C)(C)c1ccc(O)cc1,13%,-2%
CCCCCCCC(=O)CC[C@@H]1[C@@H](C/C=C\CCCC(=O)OC(C)C)[C@@H](O)C[C@H]1O,u,16µM*
CCOC(=O)NN=C1C[C@@H](O)[C@@H](O)[C@@H]2[C@H]3C(=O)N(c4ccc(F)cc4F)C(=O)[C@@H]3CC[C@H]12,-21%[8.59 µM],9%[8.59 µM]
CC[C@@H](C)[C@H](N)C(=O)O,4%,-3%
C=C[C@@]1(C)CC[C@H](O)[C@H]2C(=O)CCC[C@H]21,-28%[8.59 µM],11%[8.59 µM]
c1ccc2c(c1)CCCC2C1=NCCN1 (centres undefined),1%,2%
O=C(Nc1n[nH]c2nc(-c3ccco3)c(Br)cc12)C1CC1,u,66%
CC(C)[C@@H](OCc1ccccc1)[C@H](C)C=NOC[C@@H](O)[C@H]1O[C@@H]2OC(C)(C)O[C@H]2[C@@H]1O,-5%[8.59 µM],0%[8.59 µM]
O=C(OC1Cc2c(O)cc(O)cc2OC1c1cc(O)c(O)c(O)c1)c1cc(O)c(O)c(O)c1 (centres undefined),8.9µM*,-1%
N[C@H](C(=O)O)c1ccc(O)c(C(=O)O)c1,11%,-3%
CN(C)Cc1ccccc1-c1nc(NCc2ccccc2)c2ccccc2n1,10µM*,u
CC(=O)OC1CC2C(C)(C)C(O)CC(O)[C@@]2(C)C2CC[C@@]3(C)C(=CC(=O)OC3c3ccoc3)[C@]12C (some centres undefined),-26%,0%
COC(=O)C12CC3=CCC4C(=O)N(c5ccccc5)C(=O)C4C3Cc3ccccc3[C@H]1CNC2=O (some centres undefined),5%[8.59 µM],21%[8.59 µM]
COc1ccc(COC(=O)NN=C2C[C@@H](O)[C@@H](O)[C@@H]3[C@H]4C(=O)N(C5CCCCC5)C(=O)[C@@H]4CC[C@@H]23)cc1,-29%[8.59 µM],x
C=CCN1c2ccccc2[C@]23CCC(=O)N(Cc4cc(OC)c(OC)c(OC)c4)C2=NC(C(=O)OC)=C(C(=O)OC)[C@H]13,-7%[8.59 µM],-15%[8.59 µM]
COc1cc2c(cc1OC)[C@H](C)NCC2,-19%[17.8 µM],5%[17.8 µM]
C[C@@H]1N[S+](=O)([O-])c2c(F)cccc2O[C@H]1c1ccccc1,10%,2%
C[C@H]1CC[C@H]2C(=O)N(Cc3cccc([N+](=O)[O-])c3)C[C@H](O)CN2[C@H]1c1cccc(Br)c1,-16%[8.59 µM],8%[8.59 µM]
COc1cc(O)c2c(c1)oc(=O)c1c3cc(O)c(O)cc3oc21,11µM*,u
CO[C@H]1C[C@@H]2CC[C@@H](C)[C@@](O)(O2)C(=O)C(=O)N2CCCC[C@H]2C(=O)O[C@H]([C@H](C)C[C@@H]2CC[C@@H](OCCO)[C@H](OC)C2)CC(=O)[C@H](C)/C=C(\C)[C@@H](O)[C@@H](OC)C(=O)[C@H](C)C[C@H](C)/C=C/C=C/C=C/1C,u,25µM*
CC(=O)OC1CC[C@@]2(C)C3CC[C@@]4(C)C(CC5O[C@@]6(CCC(C)CO6)C(C)C54)C3CC[C@@H]2C1 (some centres undefined),9%,-7%
SMILES,Marburg entry,Lassa entry
CN1CCN(CCCN2c3ccccc3Sc3ccc(C(F)(F)F)cc32)CC1,16µM*,22µM*
C(=C\c1ccccc1)/CN1CCN(C(c2ccccc2)c2ccccc2)CC1,-11%[17.8 µM],-25%[17.8 µM]
CO[C@@H]1[C@@H](O[C@@H]2O[C@H](C)[C@@H](O[C@H]3C[C@@](C)(O)[C@@H](O)[C@H](C)O3)[C@H](N(C)C)[C@H]2O)[C@@H](CC=O)C[C@@H](C)[C@@H](O[C@@H]2CC[C@H](N(C)C)[C@@H](C)O2)/C=C/C=C/C[C@@H](C)OC(=O)C[C@H]1OC(C)=O,3.2µM*,u
CC(C)COC[C@H](CN(Cc1ccccc1)c1ccccc1)N1CCCC1,6.3µM*,-24%[17.8 µM]
FC(F)(F)c1cc(NC(=S)NC(c2ccccc2)c2ccccc2)cc(C(F)(F)F)c1,u,-44%
C=CCNP1(=O)O[C@H](C=C)C[C@H](C=C)O1 (some centres undefined),-14%,1%
COC(=O)C1=C(C(=O)OC)[C@@H]2N(C)c3ccccc3[C@@]23C[C@@H](C(=O)OC)N(C(=O)Nc2cccc(C#N)c2)C3=N1,27%[8.59 µM],0%[8.59 µM]
COC(=O)N1C2CC(=O)O[C@H]3c4cc5c(cc4[C@]1(C)[C@@]3(Br)c1ccccc12)OCO5,8%[8.59 µM],13%[8.59 µM]
COCCN1C(=O)CC[C@@]23C1=NC(C(=O)OC)=C(C(=O)OC)[C@@H]2N(CC=C(C)C)c1ccccc13,-14%[8.59 µM],-9%[8.59 µM]
O=C(O)c1cc(N(Cc2ccccc2O)Cc2cc(O)ccc2O)ccc1O,20µM*!,u
COc1ccc2c(c1)[C@@]1(OCCC=C[C@@H]1C)C(=O)N2CC=C(C)CCC=C(C)C,-10%[8.59 µM],23%[8.59 µM]
CCOC(=O)C1=C(C)NC(C)=C(C(=O)OC)[C@H]1c1cccc([N+](=O)[O-])c1,u,-6%
N[C@@H](Cc1ccc(O)c(O)c1)C(=O)O,7.9µM*!,u
COc1cc(/C=C/C(=O)N2CCCCC2=O)cc(OC)c1OC,13µM*,11µM*
C=C(C)C(=O)C=CC=Cc1ccccc1,-87%[8.59 µM],x
c1ccc2nc(N3CCNCC3)ccc2c1,32µM*!,-10%
COc1cccc([C@@H]2NC(=O)CC=C[C@H](C)[C@H](c3cccc(OC)c3)NC(=O)CC=C[C@H]2C)c1,16%[8.59 µM],5%[8.59 µM]
COc1cc(C(=O)N2CCCCCCC2)cc(OC)c1OC,-5%,-20%
O=C1C(Cl)=C(NCCN2CCOCC2)C(=O)c2ncccc21,13µM*,11µM*
ClC1=C(Cl)C(Cl)(C2(Cl)C(Cl)=C(Cl)C(Cl)=C2Cl)C(Cl)=C1Cl,3.2µM*,u
CC1CC[C@@]2(OC1)O[C@@H]1[C@@H](O)[C@H]3C4CC[C@H]5C[C@@H](O[C@@H]6O[C@H](CO)[C@H](O[C@@H]7O[C@H](CO)[C@@H](O)[C@H](O[C@@H]8OC[C@@H](O)[C@H](O)[C@H]8O)[C@H]7O[C@@H]7O[C@H](CO)[C@@H](O)[C@H](O[C@@H]8O[C@H](CO)[C@@H](O)[C@H](O)[C@H]8O)[C@H]7O)[C@H](O)[C@H]6O)[C@H](O)C[C@]5(C)C4CC[C@]3(C)[C@H]1[C@@H]2C (some centres undefined),25µM*,14µM*
C#Cc1cccc(Nc2ncnc3cc(OCCOC)c(OCCOC)cc23)c1,-4%,u
C=CCOC(=O)N[C@@H](Cc1ccccc1)C(C(=O)OC)=C(C)NCc1ccccc1,-11%[8.59 µM],-22%[8.59 µM]
CCOC(=O)c1c(C)[nH]c2ccc3c(c12)CN1CCc2cc(OC)ccc2[C@@H]1O3,5.6µM*,u
Clc1ccccc1-c1nc(N2CCNCC2)c2ccccc2n1,u,-12%
CC[C@@H](C(=O)O)[C@@H]1O[C@@H]([C@@H](C)[C@H](O)[C@H](C)C(=O)[C@H](CC)[C@H]2O[C@]3(C=C[C@@H](O)[C@]4(CC[C@@](C)([C@H]5CC[C@](O)(CC)[C@H](C)O5)O4)O3)[C@H](C)C[C@@H]2C)[C@@H](C)C[C@@H]1C,6.3µM*,1µM*
CCN(CC)C(=S)SSC(=S)N(CC)CC,20µM*,40µM*!
CC1=CC(=O)c2ccccc2C1=O,10µM*!,u
CSC[C@H]1CN(c2ccccc2)C(=O)[C@H]1CC(=O)Nc1ccccc1,27%,17%
COc1cc2c(cc1CC=C(C)C)C(=O)C[C@@H](c1ccc(O)cc1)O2,u,8.9µM*

# Compound activity: PubChem BioAssay, National Center for Advancing Translational Sciences (NCATS)
